Experimental data reported in PubChem BioAssay (NCI).
About 79,000 compounds went through this panel and 15% of them were active in at least one assay; those are over-represented in the sample as a whole. Rule as the data show it: active = growth inhibition above about 70%; inactive = the rest.

How the values were obtained:
[1] = NCI Yeast Anticancer Drug Screen. Data for the rad50 strain (AID 155);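 also: 0% = growth of vehicle-only cultures of the same strain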; details: S. cerevisiae rad50 strain growth inhibition; at 50.0 µM; active compounds read high
In short: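 DNA repair mutant yeast, compound exposure, growth read-out; inhibition is taken relative to vehicle.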

[2] = NCI Yeast Anticancer Drug Screen. Data for the mec2-1 strain (AID 157); details: S. cerevisiae mec2-1 strain, at 50.0 µM, active compounds read high
In short: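 mec2-1 yeast strain, carrying an alteration in DNA damage repair or cell cycle control, was exposed to compounds; growth inhibition was measured relative to vehicle-treated controls.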

[3] = NCI Yeast Anticancer Drug Screen. Data for the sgs1 mgt1 strain (AID 161);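 also: 0% = growth of cultures given vehicle only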; details: S. cerevisiae sgs1 mgt1 strain, at 50.0 µM, active compounds read high
In short: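 Compounds are added to genetically altered yeast, and growth is compared with cultures given vehicle alone to give percent inhibition.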

[4] = NCI Yeast Anticancer Drug Screen. Data for the cln2 rad14 strain (AID 165);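 also: 0% = growth equal to vehicle treated cultures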; details: S. cerevisiae cln2 rad14 strain, at 50.0 µM, active compounds read high
In short: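 Yeast carrying cln2 and rad14 alterations (cell cycle control and DNA damage repair) were exposed to compounds. Growth inhibition was measured against vehicle-treated controls.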

[5] = NCI Yeast Anticancer Drug Screen. Data for the bub3 strain (AID 167); details: S. cerevisiae bub3 mutant strain, at 50.0 µM, active compounds read high
In short: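 In this screen, a yeast mutant lacking normal mitotic checkpoint function is challenged with compound. Relative growth versus vehicle gives the inhibition value.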

[6] = NCI Yeast Anticancer Drug Screen. Data for the mlh1 rad18 strain (AID 175); details: S. cerevisiae mlh1 rad18 strain growth inhibition; at 50.0 µM; active compounds read high
In short: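 Growth inhibition of the yeast strain was measured after compound exposure and expressed relative to vehicle-treated controls. The strain carries defined defects in DNA damage repair.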

Measured: growth inhibition

O=C(OC1CC2CCC23CCC13)c1ccccc1 (stereo unspecified)
inactive: [1] -1.35% | [2] 6.1% | [3] 10.2% | [4] -7.6% | [5] -37.5% | [6] -18.9%

O=C(Nc1cc(C(F)(F)F)ccc1Cl)C(=O)C(C(=O)c1ccc2ccccc2c1)C1OC(=O)c2ccccc21 (stereo unspecified)
inactive: [1] 35% | [2] 24.4% | [3] 19.6% | [4] 20.3% | [5] 30.9% | [6] 55.5%

CCOC(=O)C(=CN1CCCCCC1)C(=O)OCC
inactive: [1] 19.8% | [2] 13.2% | [3] 13.2% | [4] 6.1% | [5] -0.25% | [6] 32.5%

NC12CCC(CC1)C2
inactive: [1] -14.3% | [2] 13.3% | [3] -14.1% | [4] -6.25% | [5] -10.4% | [6] -4.8%

O=c1oc2ccccc2cc1S(=O)(=O)c1ccccc1
inactive: [1] 1.35% | [2] 4.8% | [3] 1.4% | [4] -53.1% | [5] -0.95% | [6] 18.4%

C/C(O)=C(/N=Nc1ccc(-c2nc3ccc(C)c(S(=O)(=O)O)c3s2)cc1)C(=O)Nc1ccccc1
inactive: [1] 12.7% | [2] -22.5% | [3] 21.2% | [4] 16% | [5] 19.9% | [6] 26.9%
